Data taken from the supplement of paper PMC13380429.

System: Vero E6 infected with SARS-CoV-2
Assay: inhibition of SARS-CoV-2 cytopathic effect; higher = more antiviral protection, active = above 15
Conditions: 48 h

Measured: inhibition of SARS-CoV-2 cytopathic effect

CC[C@H](C)C(=O)O[C@H]1C[C@@H](C)C=C2C=C[C@H](C)[C@H](CC[C@@H]3C[C@@H](O)CC(=O)O3)[C@H]21 [lovastatin]
inactive: 1 nM -0.49% | 8.33 nM 4.16% | 100 nM 1.14% | 833.33 nM 1.16% | 10000 nM 0.82%

Nc1c(S(=O)(=O)O)cc(Nc2cccc3ccccc23)c2c1C(=O)c1ccccc1C2=O
inactive: 1 nM -0.33% | 8.33 nM -0.72% | 100 nM -2.22% | 833.33 nM -1.16% | 10000 nM -4.63%

N[C@@H]1[C@H]2CN(c3nc4c(cc3F)c(=O)c(C(=O)O)cn4-c3ccc(F)cc3F)C[C@@H]12 [trovafloxacin]
inactive: 1 nM -8.03% | 8.33 nM -6.09% | 100 nM -4.83% | 833.33 nM -0.82% | 10000 nM -1.33%

COc1cc(S(C)(=O)=O)ccc1Nc1nc2ccc(-c3ccc(NC(=O)[C@H](C)c4ccc(F)cc4)cc3)cn2n1
inactive: 1 nM 0.71% | 8.33 nM -3.05% | 100 nM 0.88% | 833.33 nM -5.66% | 10000 nM -4.51%

CC(C)S(=O)(=O)NC[C@H](C)c1ccc(-c2ccc(CCNS(C)(=O)=O)cc2)cc1 [mibampator]
inactive: 1 nM -0.11% | 8.33 nM -1.29% | 100 nM -1.07% | 833.33 nM 1.62% | 10000 nM 4.07%

C[C@@H]1O[C@@H](O[C@H]2[C@H](Oc3cc(O)c4c(c3)O[C@H](c3ccc(O)cc3)CC4=O)O[C@H](CO)[C@@H](O)[C@@H]2O)[C@H](O)[C@H](O)[C@H]1O [Naringin (Naringoside)]
inactive: 1 nM -3.68% | 8.33 nM -1.36% | 100 nM -3.02% | 833.33 nM -1.1% | 10000 nM 1.71%
